The supplement of paper PMC12494721
Where a name gives a salt, the structure may show the parent alone.

Columns and labels:
Conditions in all cases: incubation time: 27 h, anaerobic, 37 °C;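 for the amine columns active = adjusted P below 0.05 in both replicates with a change the same way and a mean fold change under 0.8 or over 1.25; inactive = the rest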
[1] = system: Clostridium sporogenes DSM 1664; assay: growth (OD595) fold change vs plate DMSO controls (fold change (ratio)); higher = more growth
How it was run: (§1)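 The reported measure is growth: the fold change against the median of DMSO controls on the plate. Absorbance at 595 nm from anaerobic 96-well mGAM cultures grown for 27 h at 37 °C was blank-subtracted, corrected for background with 20 µM compound solutions in water, and converted to OD with a calibration factor of 5. Fold changes above 1.5 appear as NA, and values are the mean of 2 biological replicates.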

[2] = system: Escherichia coli IAI1; assay: as above
How it was run: as §1

[3] = system: Klebsiella aerogenes DSM 30053; assay: as above
How it was run: as §1

[4] = system: Ruminococcus gnavus DSM 108212; assay: as above
How it was run: as §1

[5] = system: Klebsiella aerogenes DSM 30053; assay: fold change of Histamine concentration vs plate DMSO controls (fold change (ratio)); higher = more amine produced, active = hit call of the paper (significant change in both replicates, either direction)
How it was run: (§2)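 Anaerobic mGAM cultures of four gut bacterial strains were grown at 37 °C for 27 h in 80 µL wells, starting at OD 0.1 before 1:1 dilution. Compounds were at 20 µM final (sweeteners 50 µM). Whole cultures were extracted with cold acetonitrile/methanol containing 0.1% formic acid and centrifuged. Amines were quantified by LC–triple-quadrupole MS (dynamic MRM) against external calibration curves and drift-corrected within batch. Each value is the fold change versus plate DMSO controls, averaged over 2 biological replicates.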

[6] = system: Clostridium sporogenes DSM 1664; assay: fold change of Tryptamine concentration vs plate DMSO controls (fold change (ratio)); higher = more amine produced, active = hit call of the paper (significant change in both replicates, either direction)
How it was run: as §2

[7] = system: Ruminococcus gnavus DSM 108212; assay: as above
How it was run: as §2

[8] = system: Escherichia coli IAI1; assay: fold change of Putrescine concentration vs plate DMSO controls (fold change (ratio)); higher = more amine produced, active = hit call of the paper (significant change in both replicates, either direction)
How it was run: as §2

[9] = system: Klebsiella aerogenes DSM 30053; assay: as above
How it was run: as §2

[10] = system: Escherichia coli IAI1; assay: fold change of Cadaverine concentration vs plate DMSO controls (fold change (ratio)); higher = more amine produced, active = hit call of the paper (significant change in both replicates, either direction)
How it was run: as §2

[11] = system: Klebsiella aerogenes DSM 30053; assay: as above
How it was run: as §2

[12] = system: Ruminococcus gnavus DSM 108212; assay: fold change of 2-Phenylethylamine concentration vs plate DMSO controls (fold change (ratio)); higher = more amine produced, active = hit call of the paper (significant change in both replicates, either direction)
How it was run: as §2

SMILES	growth [1]	growth [2]	growth [3]	growth [4]	fold change of Histamine concentration [5]	fold change of Tryptamine concentration [6]	fold change of Tryptamine concentration [7]	fold change of Putrescine concentration [8]	fold change of Putrescine concentration [9]	fold change of Cadaverine concentration [10]	fold change of Cadaverine concentration [11]	fold change of 2-Phenylethylamine concentration [12]
CC1=NN(c2ccccc2)C(=O)C1 [Edaravone] (20 µM)	0.889	1.03	1.02	0.963	0.97 (inactive)	0.939 (inactive)	1.01 (inactive)	1.03 (inactive)	1.02 (inactive)	0.986 (inactive)	1.01 (inactive)	0.984 (inactive)
C[C@H](O)[C@H](O)[C@H]1CNc2[nH]c(N)nc(=O)c2N1 [Sapropterin dihydrochloride] (20 µM)	1.12	0.893	0.928	0.813	0.931 (inactive)	0.972 (inactive)	0.945 (inactive)	1.01 (inactive)	1.01 (inactive)	1.03 (inactive)	1.01 (inactive)	0.911 (inactive)
C[C@H](CCC(=O)O)[C@H]1CC[C@H]2[C@@H]3[C@@H](O)C[C@@H]4C[C@H](O)CC[C@]4(C)[C@H]3CC[C@]12C [Urosiol] (20 µM)	0.969	1.05	1.06	1.02	0.998 (inactive)	1.08 (inactive)	1.08 (inactive)	1.01 (inactive)	0.961 (inactive)	0.954 (inactive)	1.05 (inactive)	1.1 (inactive)
CCCCOc1ccc(OCCCN2CCOCC2)cc1 [Pramoxine hydrochloride] (20 µM)	1.11	0.971	1.17	0.899	0.904 (inactive)	1.06 (inactive)	1.01 (inactive)	0.96 (inactive)	0.976 (inactive)	0.97 (inactive)	1.02 (inactive)	1.07 (inactive)
O=C(O)c1cc(=O)[nH]c(=O)[nH]1 [Orotic acid] (20 µM)	1.11	0.979	1.01	1.22	0.955 (inactive)	1.01 (inactive)	0.967 (inactive)	0.995 (inactive)	1.01 (inactive)	1.03 (inactive)	0.993 (inactive)	0.948 (inactive)
Cc1cc(NC(=O)C2=C(O)c3ccccc3S(=O)(=O)N2C)no1 [Isoxicam] (20 µM)	1.11	1.05	0.997	1.02	0.996 (inactive)	1.02 (inactive)	1.02 (inactive)	1.03 (inactive)	1.01 (inactive)	0.969 (inactive)	0.994 (inactive)	0.947 (inactive)
CC=C(C)C(=O)OC1C(OC(C)=O)C2(CO)C(O)CC3(C)C(=CCC4C5(C)CCC(OC6OC(C(=O)O)C(OC7OC(CO)C(O)C(O)C7O)C(O)C6OC6OC(CO)C(O)C(O)C6O)C(C)(CO)C5CCC43C)C2CC1(C)C (stereo not drawn) [Beta-Escin] (20 µM)	0.94	1	1.01	1.01	1.01 (inactive)	0.988 (inactive)	0.982 (inactive)	0.986 (inactive)	0.994 (inactive)	1.01 (inactive)	1 (inactive)	0.953 (inactive)
O=C(O)CCC(=O)Nc1ccc(S(=O)(=O)Nc2nccs2)cc1 [Succinylsulfathiazole] (20 µM)	1.03	1.11	1.2	1.13	0.965 (inactive)	0.988 (inactive)	1.02 (inactive)	1.04 (inactive)	0.997 (inactive)	0.991 (inactive)	1.01 (inactive)	1.02 (inactive)
OC[C@H]1O[C@@](CO)(OC[C@@]2(OC[C@@]3(O[C@H]4O[C@H](CO)[C@@H](O)[C@H](O)[C@H]4O)O[C@H](CO)[C@@H](O)[C@@H]3O)O[C@H](CO)[C@@H](O)[C@@H]2O)[C@@H](O)[C@@H]1O [Nystose] (50 µM)	1.05	1.09	1.02	1.05	1.05 (inactive)	1.01 (inactive)	1 (inactive)	0.999 (inactive)	1.01 (inactive)	0.958 (inactive)	0.995 (inactive)	0.994 (inactive)
C=C1C[C@H]2[C@@H]3C=C(C)C4=CC(=O)CC[C@]4(C)[C@H]3CC[C@]2(C)[C@@]1(OC(C)=O)C(C)=O [Melengestrol acetate] (20 µM)	1.17	1.07	1.07	1.04	1.03 (inactive)	1 (inactive)	1.03 (inactive)	1.02 (inactive)	1 (inactive)	1.02 (inactive)	0.995 (inactive)	1.05 (inactive)
O=C(O)c1ccccc1C(=O)Nc1ccc(S(=O)(=O)Nc2nccs2)cc1 [Phthalylsulfathiazole] (20 µM)	0.901	0.981	0.96	1.09	1 (inactive)	1.1 (inactive)	0.948 (inactive)	1.03 (inactive)	1.01 (inactive)	1.04 (inactive)	0.987 (inactive)	0.919 (inactive)
CCN(CC)C(C)CN1c2ccccc2Sc2ccccc21 (centres undefined) [Ethopropazine hydrochloride] (20 µM)	1.04	0.975	0.954	0.823	1.01 (inactive)	1.03 (inactive)	0.928 (inactive)	1.05 (inactive)	1 (inactive)	1.04 (inactive)	0.992 (inactive)	0.984 (inactive)
